# Laboratory results from PubChem BioAssay (NCI).
# About 83,000 compounds went through this panel and 20% of them were active in at least one assay; those are over-represented in the sample as a whole.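 Single-dose data. Exposure time 48 hours. Values below 10 considered active.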 Active and inactive are the calls of the source.
# Test system: MDA-MB-435 melanoma
# Assay: NCI-60 one-dose screen, 48 h (100 = growth as untreated, 0 = no growth, -100 = all killed)
# Details: 10 µM unless noted
row,Structure (SMILES),growth
1,O=C(Cn1c2ccccc2c2ccncc21)N/N=C/c1c[nH]c2ccccc12,33.8% (inactive)
2,OC(COc1ccccc1Cl)CN1CCN(c2ccc(Cl)cc2)CC1 (stereo not drawn),105% (inactive)
3,Nc1nccc2c1ccn2-c1ccc(NC(=O)Nc2cccc(C(F)(F)F)c2)cc1,96.6% (inactive)
4,O=C(Nc1ccc(-n2ccc3c(NC(=O)c4ccccc4)nccc32)cc1)Nc1cccc(C(F)(F)F)c1,61.4% (inactive)
5,O=C1C(Cl)=C(Nc2ccccc2)C(=O)C(Cl)=C1Nc1ccccc1,104% (inactive)
6,CC(=O)Nc1ccc([I+]c2ccc([N+](=O)[O-])cc2)cc1,109% (inactive)
7,CCN1CCN(Cc2ccc(NC(=O)Nc3cccc(-n4ccc5c(NC(=O)c6ccccc6)nccc54)c3)cc2C(F)(F)F)CC1,9.58% (active)
8,O=C(Nc1cccc(-n2ccc3c(NC(=O)c4ccccc4)nccc32)c1)c1cccc(C(F)(F)F)c1,1.38% (active)
9,CC(=O)N[C@@H](CNC(=O)c1cc(NC(=O)c2cc(NC(=O)c3cc(NC(=O)c4nccn4C)cn3C)cn2C)cn1C)CC(=O)Nc1cn(C)c(C(=O)Nc2cc(C(=O)Nc3cc(C(=O)Nc4cc(C(=O)NCCCN(C)CCCNC(=O)c5cccc(C(=O)O)c5)n(C)c4)n(C)c3)n(C)c2)n1,95.5% (inactive)
10,CCOC(=O)c1cnc2c(OC)ccc(OC)c2c1Cl,104% (inactive)
11,NS(=O)(=O)c1ccc(Nc2nc(O)c(/C=C3\C=Nc4ccccc43)s2)cc1,107% (inactive)
12,CNC(=O)NN,102% (inactive)
13,Cc1cc(O[C@@H]2O[C@@H](C)[C@H](O)[C@@H](O)[C@H]2O)c2c3c(c(O[C@@H]4O[C@@H](C)[C@H](O)[C@@H](O)[C@H]4O)cc2c1)C(=O)c1c(O)cccc1C3=O,92.8% (inactive)
